# Results reported in PubChem BioAssay.
# Unmarked numbers belong to inactive results. Calls of active or inactive are those of the source. Cut-off read from the data, not from the text of the source: active = fold change permeability below about 0.7 or above about 1.3; inactive = in between.
# Assay: compounds altering in vitro BBB leakiness – cell-based, FITC-avidin fluorescence, HTS, primary screen (AID 1963498); note: test concentration not given here
# Details: brain endothelial barrier, actives lie on both sides
row,SMILES,fold change permeability
1,CCN1CCc2nc(N)oc2CC1,1.1
2,O=C(Cc1ccccc1)Nc1nnc(CCSCCc2nnc(NC(=O)Cc3ccccc3)s2)s1,1.5 (active)
3,NC[C@@H]1O[C@H](O[C@H]2[C@@H](O)[C@H](O[C@@H]3[C@@H](O)[C@H](N)C[C@H](N)[C@H]3O[C@H]3O[C@H](CO)[C@@H](O)[C@H](O)[C@H]3N)O[C@@H]2CO)[C@H](N)[C@@H](O)[C@@H]1O,1
4,O=C(Nc1nc2ccccc2n1CCN1CCOCC1)c1cccc([N+](=O)[O-])c1,1.9 (active)
5,Brc1c(Br)c(Br)c2[nH]cnc2c1Br,1.2
6,O=c1[nH]c2ccccc2n1CCN1CCN(c2cccc(C(F)(F)F)c2)CC1,1.5 (active)
7,COc1cccc(OC)c1OCCNCC1CSc2ccccc2O1 (stereo not given),1.1
8,CN1CC(=O)NC1=NC(=O)Nc1cccc(Cl)c1,0.7 (active)
9,Cc1cc(Cn2cnc3c2C[C@@H](C(=O)O)N(C(=O)C(c2ccccc2)c2ccccc2)C3)ccc1N,1
10,CNCCC(Oc1ccccc1OC)c1ccccc1 (stereo not given),0.8
11,CC(=O)Oc1cc(C(F)(F)F)ccc1C(=O)O,0.8
12,O=C(COc1ccc(Cl)cc1)NC1CCC(NC(=O)COc2ccc(Cl)cc2)CC1 (stereo not given),0.9
13,C[C@H](C#Cc1ccc(Cc2ccc(F)cc2)s1)N(O)C(N)=O,1.1
14,CCN(C)C(=O)Oc1cccc([C@H](C)N(C)C)c1,1
15,CC1(C)CC=C(c2cnc3ccccc3c2)c2cc(C(=O)Nc3ccc(C(=O)O)cc3)ccc21,1.1
16,NCCS(=O)(=O)O,0.8
17,CCC(C)N(C)C(=O)c1cc2ccccc2c(-c2ccccc2Cl)n1 (stereo not given),0.9
18,O=C(Nc1cc(C(F)(F)F)cc(C(F)(F)F)c1)Nc1c(Br)cc(Br)cc1-c1nn[nH]n1,0.9
19,CC(C)Cc1ccc(C(C)C(=O)O)cc1 (stereo not given),2 (active)
20,CCCN1C[C@H](CSC)C[C@@H]2c3cccc4[nH]cc(c34)C[C@H]21,1.1

row,SMILES,fold change permeability
1,COc1ccc2c(c1)CC[C@@H]1[C@@H]2CC[C@]2(C)[C@@H](NCCCCCCN3C(=O)CCC3=O)CC[C@@H]12,2.2 (active)
2,CCOC(=O)[C@@H](N)Cc1ccc(O)c(O)c1,0.9
3,NC(N)=NC(=O)c1nc(Cl)c(N2CCCCCC2)nc1N,1.1
4,CCOC(=O)C1=C[C@@H](OC(CC)CC)[C@H](NC(C)=O)[C@@H](N)C1,0.8
5,CCc1cccc2c3c([nH]c12)C(CC)(CC(=O)O)OCC3 (stereo not given),1.3 (active)
6,COc1ccc2[nH]c([S@@](=O)Cc3ncc(C)c(OC)c3C)nc2c1,0.9
7,CN(C)CCCc1cc(C(=O)Nc2ccc(-c3ccncc3)cc2)ccc1O,1
8,CCc1ccc(/C=C2/SC(=S)NC2=O)cc1,1.4 (active)
9,CCCn1c(=O)c2[nH]c(C3CCCC3)nc2n(CCC)c1=O,1.5 (active)
10,O=C(Nc1ccc(-n2nc(C(F)(F)F)cc2C(F)(F)F)cc1)c1ccncc1F,1.2
11,CCN(CC)CCCCCCCCOC(=O)c1cc(OC)c(OC)c(OC)c1,1.1
12,N[C@@H](CC(=O)N1CCN(C(c2ccc(F)cc2)c2ccc(F)cc2)CC1)C(=O)N1Cc2ccccc2C1,1.1
13,CC(C)C(=O)Nc1ccc([N+](=O)[O-])c(C(F)(F)F)c1,1.2
14,CCN(CC)C(=S)SSC(=S)N(CC)CC,1.7 (active)
15,COc1cc2c(CCNC(C)=O)c[nH]c2cc1O,1.1
16,C[N+](C)(C)CCCCCC[N+](C)(C)C,1
17,O=C1S/C(=C\c2ccc(OCc3ccc(B(O)O)cc3)cc2)C(=O)N1Cc1ccc(F)cc1,1.2
18,CC(/C=C1\SC(=S)N(CC(=O)O)C1=O)=C\c1ccccc1,1
19,Cc1cc(O)c2c(c1)C(=O)c1cc(O)cc(O)c1C2=O,1.3 (active)
20,COc1ccccc1OCC(O)CN1CCN(CC(=O)Nc2c(C)cccc2C)CC1 (stereo not given),0.8
